30 molecules from PubChem BioAssay (NCATS) can be followed below.

Results filed as inconclusive are left out. The source made the active and inactive calls. Unless noted, calls come from the whole dose curve.

Test [1] addresses Rap guanine nucleotide exchange factor 3 (Homo sapiens) (UniProt O95398). Put plainly: Counterscreen qHTS for agonist of cAMP-regulated guanine nucleotide exchange factor 3 (EPAC1) (AID 1645889; active = well fitted activation curve with a large enough effect; note: % of control where 0% means no effect; nearly all actives have a fitted effect of over 40% in size). An outline of the steps:
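Measured: fluorescence of BODIPY-GDP bound to Rap1B, which falls as exchange proceeds. Conditions include 50 uM competing GDP, 5 and 30 min reads, and a later cAMP challenge for antagonist detection.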

Test [2] concerns the target Catechol O-methyltransferase (Homo sapiens) (UniProt P21964). Put plainly: Confirmatory Screen for Target Class Profiling of Small Molecule Inhibitors of Methyltransferases (AID 1745852). For activity change, negative = inhibition: % is set by controls: 0 for no effect and ±100 for the full control effect. Note: potency is the fitted concentration of half-maximal effect. To be noted: MTase-Glo luminescence, SAH detection, recombinant enzyme; measured here: COMT max response; stronger effect = lower value.
Test [3] has as its target Guanidinoacetate N-methyltransferase (Homo sapiens) (UniProt Q14353). The test is described as above. To be noted: activity change, negative = inhibition: at 57.3 µM (top of the series) unless noted.
Test [4] addresses Nicotinamide N-methyltransferase (Homo sapiens) (UniProt P40261). The test is described as above. To be noted: MTase-Glo luminescence, SAH detection, recombinant enzyme; measured here: NNMT max response; stronger effect = lower value.
The target in test [5] is Phenylethanolamine N-methyltransferase (Homo sapiens) (UniProt P11086). The test is described as above. To be noted: MTase-Glo luminescence, SAH detection, recombinant enzyme; measured here: PNMT max response; stronger effect = lower value.
Phenylethanolamine N-methyltransferase (Homo sapiens), sequence (P11086 whole entry, looked up): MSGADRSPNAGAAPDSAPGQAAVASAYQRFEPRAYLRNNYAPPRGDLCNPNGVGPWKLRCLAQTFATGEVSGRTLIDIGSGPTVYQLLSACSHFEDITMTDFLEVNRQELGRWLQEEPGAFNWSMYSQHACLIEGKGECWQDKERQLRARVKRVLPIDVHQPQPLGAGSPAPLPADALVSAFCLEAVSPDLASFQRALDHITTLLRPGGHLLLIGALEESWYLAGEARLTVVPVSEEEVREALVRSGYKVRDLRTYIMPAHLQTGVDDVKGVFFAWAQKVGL

Nicotinamide N-methyltransferase (Homo sapiens), sequence (P40261 whole entry, looked up): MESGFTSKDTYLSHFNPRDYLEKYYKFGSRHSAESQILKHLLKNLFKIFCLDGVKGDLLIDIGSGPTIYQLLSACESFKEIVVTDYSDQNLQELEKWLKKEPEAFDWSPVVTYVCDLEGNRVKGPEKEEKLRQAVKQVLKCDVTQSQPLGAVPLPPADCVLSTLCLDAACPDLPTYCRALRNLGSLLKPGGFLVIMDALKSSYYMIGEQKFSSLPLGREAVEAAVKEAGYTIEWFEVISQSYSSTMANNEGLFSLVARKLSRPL
Catechol O-methyltransferase (Homo sapiens), sequence (P21964 whole entry, looked up): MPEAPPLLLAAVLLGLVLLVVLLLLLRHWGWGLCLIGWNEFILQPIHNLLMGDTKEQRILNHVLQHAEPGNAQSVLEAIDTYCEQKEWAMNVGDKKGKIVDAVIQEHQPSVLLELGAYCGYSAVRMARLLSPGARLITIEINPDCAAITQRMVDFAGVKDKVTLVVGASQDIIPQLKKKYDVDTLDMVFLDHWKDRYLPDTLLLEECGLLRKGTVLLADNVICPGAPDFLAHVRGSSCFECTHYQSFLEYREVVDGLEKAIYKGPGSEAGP

As for `C[C@]12CC[C@@H]3c4ccc(OS(=O)(=O)O)cc4CC[C@H]3[C@@H]1CCC2=O`, the outcome in test [1] is “inactive”.

With `CCCc1cc2c(N3CCN(C4=NCC(C)(C)S4)CC3)ncnc2s1`, the figures for the activity in test [2], in test [4] and in test [5] were -3.43%, -77.1% and -5.27%, respectively. In test [3], the activity change, negative = inhibition is 1.29%.

Regarding `CCC(=O)N1CCOc2c(cc(-c3ccc(OC)c(OC)c3)cc2OC[C@H]2CCCN(C)C2)C1`, the activity in test [2] is -13.1%; in test [4] it was -10.5%; in test [5], -9.1%. In addition, in test [3], the activity change, negative = inhibition was -8.77%.

With `COC(=O)CC1OC(C)C2=C(O)c3c(O)cccc3C(=O)C23OC13` (configuration not stated), the values for the activity in test [2], in test [4] and in test [5] were -4.94%, -0.835% and -0.505%, respectively. Besides, the activity change, negative = inhibition in test [3] is -3.96%.

For `COC(C)(C)CCn1nc(Nc2c(C)cccc2C)c2cnc(Nc3ccc(OCCN4CCCC4)c(F)c3)nc21`, the activity in test [2] is -6.73%; in test [4], -23.2%; in test [5], -4.06%. In test [3], the activity change, negative = inhibition was found to be 0%.

For the molecule `NC(=O)c1ccccc1Nc1ccnc(Nc2cccc(O)c2)n1`, the activity is -4.04% in test [2], -41.1% in test [4] and -7.27% in test [5]. In addition, the activity change, negative = inhibition in test [3] stood at 1.25%.

For the molecule `CC(C)C[C@H](C(=O)O)c1cc(-c2ccc(C(F)(F)F)cc2)cc(-c2ccc(C(F)(F)F)cc2)c1`, the activity was -6.76% in test [2], -40.6% in test [4] and -16.1% in test [5]. In test [3], the Potency is 48.2 µM (active).

Regarding `Cc1[nH]c2ccccc2c1CCNCc1ccc(/C=C/C(=O)NO)cc1`, the activity in test [2] was 16.3%; in test [4] it was -6%; in test [5] it was -2.09%. Besides, the activity change, negative = inhibition in test [3] is -2.13%.

For the molecule `Cc1cc(N2CCOCC2)ccc1Nc1nc(NC2CCCCC2)c2[nH]cnc2n1`, the activity is -13.2% in test [2], -20.9% in test [4] and -9.51% in test [5]. The activity change, negative = inhibition in test [3] was -8.72%.

Take `COc1ccc(NC(=O)c2ccc(-c3ccc(C(=N)N)cc3C)cc2)cc1N1CCN(C)CC1`: the results for the activity in test [2], in test [4] and in test [5] were -5.44%, -3.54% and -6.51%, respectively. The activity change, negative = inhibition in test [3] amounted to 2.76%.

In the case of `C=CC(=O)Nc1cccc(Nc2nc(Nc3ccc(OCCOC)cc3)ncc2F)c1`, the values for the activity in test [2], in test [4] and in test [5] were -40.1%, -65.2% and -40.1%, respectively. For the same molecule, the Potency in test [3] was 27.1 µM (active).

On to `COC1C=C(C)C(O)(CO)C2(C)CCCC(C)(C)C12` (configuration not stated), for which the activity is -68.4% in test [2], -3.75% in test [4] and -2.37% in test [5]. Moreover, the activity change, negative = inhibition in test [3] was -5.83%.

`C=C1C(=O)OC2C1CCC1(C)C(O)CCC(=C)C21` (configuration not stated): the activity in test [2] is -62.8%; in test [4] it was 1.08%; in test [5], -1.43%. Also, the activity change, negative = inhibition in test [3] is -2.15%.

With `COc1c(CCC(=O)O)cccc1O[C@@H]1O[C@H](CO)[C@@H](O)[C@H](O)[C@H]1O`, the activity in test [2] is -74.9%; in test [4], 0.561%; in test [5], -9.51%. In addition, in test [3], the activity change, negative = inhibition amounted to 2.56%.

In the case of `CC(C)c1cc2c(N3CCN(C4=NCC(C)(C)S4)CC3)ncnc2s1`, the activity is -1.24% in test [2], -65.8% in test [4] and -7.2% in test [5]. Further, the activity change, negative = inhibition in test [3] was 0.38%.

As for `Cc1ccc(CNc2ncnc3ccc(-c4ccc(CO)o4)cc23)o1`, the activity is -5.85% in test [2], -7.73% in test [4] and -9.87% in test [5]. For the same molecule, in test [3], the activity change, negative = inhibition is -1.25%.

Turning to `CC1(C)CC[C@]2(C(=O)O)CC[C@]3(C)C(=CCC4[C@@]5(C)C[C@@H](O)[C@H](O)C(CO)(CO)C5CC[C@]43C)C2[C@@H]1O` (some centres not stated), the activity is -63.1% in test [2], 0% in test [4] and 6.04% in test [5]. Moreover, the activity change, negative = inhibition in test [3] was 0% [at 29.8 µM].

As for `Cc1c[nH]c2ncnc(N3CCC(CN)(C(=O)Nc4cccc(OC(=O)N(C)C)c4)CC3)c12`, the activity is -12.7% in test [2], -59.8% in test [4] and -19.2% in test [5]. Also, in test [3], the activity change, negative = inhibition was -4.87% [at 114 µM].

In the case of `Cn1cc(-c2ccc(F)c(C(F)(F)F)c2)nc1C1CCN(c2ncnc3[nH]ncc23)CC1`, the activity in test [2] is 2.12%; in test [4], -37.5%; in test [5], -1.21%. For the same molecule, the activity change, negative = inhibition in test [3] turned out to be 1.12% [at 9.47 µM].

For the molecule `CCn1c2ccccc2c2cc(Nc3ccnc(NCCCN4CCOCC4)n3)ccc21`, the activity in test [2] is -20%; in test [4], -66.6%; in test [5] it was -29.8%. Further, the activity change, negative = inhibition in test [3] is -7.76%.

In the case of `CCCCCc1ccc(/C=C/C(=O)Nc2cc(Cl)ccc2C(=O)O)cc1`, the activity in test [2] is -6.7%; in test [4], -47.8%; in test [5], -21.5%. Also, the Potency in test [3] is 42.9 µM (active).

`Clc1ccc(Cn2c(Cc3ccccc3)nc3ccccc32)cc1`: the activity in test [2] is -6.59%; in test [4], -51%; in test [5] it was -7.3%. For the same molecule, in test [3], the activity change, negative = inhibition was -6.78%.

As for `CC[C@H]1CN(c2nc(N)c(C(N)=O)nc2Cl)CCN1C1CCN(Cc2ccc(Cl)cc2)CC1`, the activity in test [2] was -6.83%; in test [4], -61.1%; in test [5], -5.17%. Moreover, the activity change, negative = inhibition in test [3] was -2.17% [at 29.8 µM].

Consider `Cc1cc(NC(=O)NCCN2CCC(O)(Cc3ccccc3)CC2)c2ccccc2n1`, for which the values for the activity in test [2], in test [4] and in test [5] were -2.12%, 2.4% and 0.991%, respectively. In addition, the activity change, negative = inhibition in test [3] came out at 0%.

Take `COc1cc2c(Nc3cc(F)c(Cl)c(Cl)c3)ncnc2cc1OCC1CCCN(C)CCC1`: the results for the activity in test [2], in test [4] and in test [5] were -15.2%, -13.9% and -10.4%, respectively. Besides, the activity change, negative = inhibition in test [3] was -2.91%.

Turning to `CCC(=C(c1ccc(OCCN2CCCC2)cc1)c1ccc(OCCN2CCCC2)cc1)c1ccccc1`, the activity in test [2] is -7.7%; in test [4] it was -3.61%; in test [5] it was -4.76%. Further, the activity change, negative = inhibition in test [3] is -5.33% [at 12.7 µM].

As to `CC(C)(C)Sc1c(CC(C)(C)C(=O)O)n(Cc2ccc(Cl)cc2)c2ccc(OCc3ccc4ccccc4n3)cc12`, the results for the activity in test [2], in test [4] and in test [5] were 1.57%, -17.1% and -5.18%, respectively. In test [3], the Potency entry was “inactive”.

Take `Nc1ncnc2c1c(-c1ccc(Oc3ccccc3)cc1)nn2[C@@H]1CCCNC1`: the activity in test [2] is -13.8%; in test [4], -54%; in test [5], -19%. In addition, in test [3], the activity change, negative = inhibition is -5.27%.

Take `COc1cc(/C=N\NC(=O)c2ccc3c(c2)OCO3)ccc1OCc1ccccc1`: the activity was -3.52% in test [2], -20.5% in test [4] and -1.07% in test [5]. In addition, in test [3], the activity change, negative = inhibition is 1.69%.

In the case of `C=C1C(=O)O[C@@H]2/C=C(\CO)CC/C=C(/C=O)C[C@@H](O)[C@@H]12`, the activity in test [2] was -63.7%; in test [4] it was -2.02%; in test [5], -2.71%. In addition, in test [3], the activity change, negative = inhibition was -8.49%.
